In PubChem BioAssay (Tox21):
Results filed as inconclusive are left out. Calls of active or inactive are those of the source. Unless noted, calls follow the shape of the full dose curve.

Tests used:
[1] = qHTS assay to identify small molecule agonists of the sonic hedgehog signaling (Shh) pathway (AID 1259368);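 also: NIH/3T3-derived 3T3Gli1-Luc cells carrying a stable Gli1-driven firefly luciferase reporter; series mostly up to about 92 µM; nearly all actives have a fitted effect of over 15% in size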
Outline: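 Cells of a mouse NIH/3T3 clone stably expressing luciferase under the Gli1 transcriptional response element are exposed to test chemicals for 24 hr at 37 C. Pathway activation is detected as a rise in luminescence.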

[2] = qHTS assay to identify small molecule antagonists of the sonic hedgehog signaling (Shh) pathway (AID 1259369); also: nearly all actives have a fitted effect of over 45% in size
Outline: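 Cells are plated and held 4hr at 37 C, compounds (DMSO) are pinned in, conditioned medium is added to stimulate the pathway, and after 24hr luciferase reagent is added for 30min before luminescence is read.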

[3] = target: Estrogen receptor beta (Homo sapiens) (UniProt Q92731); test: qHTS assay to identify small molecule antagonists of the estrogen receptor beta (ER-beta) signaling pathway (AID 1259378; active = well fitted inhibition curve with a large enough effect in the signal ratio in the repeat runs, not every such curve was filed as active; the % refers to the signal ratio)
Chain of Estrogen receptor beta (Homo sapiens) (Q92731 whole entry, looked up): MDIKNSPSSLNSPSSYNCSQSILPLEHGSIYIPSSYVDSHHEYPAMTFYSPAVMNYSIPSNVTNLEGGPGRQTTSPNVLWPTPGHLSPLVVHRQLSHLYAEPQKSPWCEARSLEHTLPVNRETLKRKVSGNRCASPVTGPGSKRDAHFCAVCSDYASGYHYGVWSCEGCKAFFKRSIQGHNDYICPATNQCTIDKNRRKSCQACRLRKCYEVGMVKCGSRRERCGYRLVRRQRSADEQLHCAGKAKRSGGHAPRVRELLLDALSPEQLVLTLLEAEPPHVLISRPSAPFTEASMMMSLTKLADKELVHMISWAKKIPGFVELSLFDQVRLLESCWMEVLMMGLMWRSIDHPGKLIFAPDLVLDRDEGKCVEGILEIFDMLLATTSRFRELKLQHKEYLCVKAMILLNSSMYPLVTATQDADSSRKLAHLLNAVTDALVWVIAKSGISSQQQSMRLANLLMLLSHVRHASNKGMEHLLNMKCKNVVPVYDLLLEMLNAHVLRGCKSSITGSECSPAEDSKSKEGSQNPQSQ
Outline: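 ER-beta-UAS-bla HEK293T (GripTite) cells in 2% charcoal-stripped FBS medium were preincubated 6 hr at 37C, dosed with compound, then stimulated with 1 nM E2 (final) for 16 hr; beta-lactamase reporter read by B/G FRET fluorescence after 2 hr substrate loading.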

[4] = qHTS assay to identify small molecule agonists of the androgen receptor (AR) signaling pathway in the presence of an antagonist - cell viability counter screen (AID 1259379; active = well fitted curve in the direction sought with a large enough effect in the repeat runs; an effect the other way counts as inactive or inconclusive;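 also: MDA-kb2 human breast cancer cells carrying an MMTV luciferase reporter; series mostly up to about 92 µM; nearly all actives have a fitted effect of over 25% in size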)
Outline: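 Cytotoxicity is assessed by CellTiter-Fluor in MDA-kb2 cells carrying an MMTV-driven luciferase reporter. Cells receive 3.0uM nilutamide plus compounds at 15 concentrations and incubate 16 hr at 37C without CO2 before fluorescence reading.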

[5] = qHTS assay to identify small molecule antagonists of the estrogen receptor beta (ER-beta) signaling pathway - cell viability counter screen (AID 1259382; active = well fitted curve in the direction sought with a large enough effect in the repeat runs; an effect the other way counts as inactive or inconclusive; also: series mostly up to about 92 µM; nearly all actives have a fitted effect of over 55% in size)
Outline: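 Cytotoxicity counter screen multiplexed with the beta-lactamase antagonist assay: GripTite HEK293T ER-beta-bla cells were treated 16 hr with test chemicals in the presence of 1nM 17-beta-estradiol, and viability was measured by CellTiter-Glo.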

[6] = target: Estrogen receptor (Homo sapiens) (UniProt P03372); test: qHTS assay to identify small molecule agonists of the estrogen receptor alpha (ER-alpha) signaling pathway in the presence of an antagonist (AID 1259383); also: top concentration of the series differs between compounds; nearly all actives have a fitted effect of over 15% in size
Chain of Estrogen receptor (Homo sapiens) (P03372 whole entry, looked up): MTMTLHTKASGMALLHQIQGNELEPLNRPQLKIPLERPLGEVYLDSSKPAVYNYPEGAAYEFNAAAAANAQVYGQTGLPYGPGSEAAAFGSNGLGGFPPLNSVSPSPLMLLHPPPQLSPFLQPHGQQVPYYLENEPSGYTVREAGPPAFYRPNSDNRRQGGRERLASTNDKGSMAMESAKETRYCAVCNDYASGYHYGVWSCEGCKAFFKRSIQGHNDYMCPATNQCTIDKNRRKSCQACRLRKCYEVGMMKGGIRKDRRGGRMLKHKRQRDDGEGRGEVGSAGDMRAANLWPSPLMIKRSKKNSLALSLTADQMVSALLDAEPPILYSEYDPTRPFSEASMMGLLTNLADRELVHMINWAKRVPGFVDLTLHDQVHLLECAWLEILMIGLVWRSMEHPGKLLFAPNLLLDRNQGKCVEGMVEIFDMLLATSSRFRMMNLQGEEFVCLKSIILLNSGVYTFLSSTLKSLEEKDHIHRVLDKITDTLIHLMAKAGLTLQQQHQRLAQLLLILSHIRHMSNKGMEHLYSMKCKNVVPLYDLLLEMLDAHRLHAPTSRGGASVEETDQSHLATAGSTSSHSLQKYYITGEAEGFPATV
Outline: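 Agonist-mode confirmation in the presence of the ER antagonist ICI-182,780 at 10.0nM final. Breast-derived VM7Luc4E2 reporter cells were exposed to compounds for 22hr, and ERE-driven luciferase was quantified by luminescence.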

[7] = qHTS assay to identify small molecule agonists or antagonists of the thyroid stimulating hormone receptor (TSHR) signaling pathway - wild type cell line counter screen (AID 1259384)
Outline: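 Wild-type HEK293 cells were plated 18 h at 37 C/5% CO2, pin-dosed with compound plus Ro20-1724 medium, held 30 min at room temperature, then given cAMP-d2 and anti-cAMP-cryptate; fluorescence was read after 1 h. Fifteen concentrations, triplicate.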

[8] = target: Thyrotropin receptor (Homo sapiens) (UniProt P16473); test: qHTS assay to identify small molecule antagonists of the thyroid stimulating hormone receptor (TSHR) signaling pathway (AID 1259385); also: nearly all actives have a fitted effect of over 20% in size
Chain of Thyrotropin receptor (Homo sapiens) (P16473 whole entry, looked up): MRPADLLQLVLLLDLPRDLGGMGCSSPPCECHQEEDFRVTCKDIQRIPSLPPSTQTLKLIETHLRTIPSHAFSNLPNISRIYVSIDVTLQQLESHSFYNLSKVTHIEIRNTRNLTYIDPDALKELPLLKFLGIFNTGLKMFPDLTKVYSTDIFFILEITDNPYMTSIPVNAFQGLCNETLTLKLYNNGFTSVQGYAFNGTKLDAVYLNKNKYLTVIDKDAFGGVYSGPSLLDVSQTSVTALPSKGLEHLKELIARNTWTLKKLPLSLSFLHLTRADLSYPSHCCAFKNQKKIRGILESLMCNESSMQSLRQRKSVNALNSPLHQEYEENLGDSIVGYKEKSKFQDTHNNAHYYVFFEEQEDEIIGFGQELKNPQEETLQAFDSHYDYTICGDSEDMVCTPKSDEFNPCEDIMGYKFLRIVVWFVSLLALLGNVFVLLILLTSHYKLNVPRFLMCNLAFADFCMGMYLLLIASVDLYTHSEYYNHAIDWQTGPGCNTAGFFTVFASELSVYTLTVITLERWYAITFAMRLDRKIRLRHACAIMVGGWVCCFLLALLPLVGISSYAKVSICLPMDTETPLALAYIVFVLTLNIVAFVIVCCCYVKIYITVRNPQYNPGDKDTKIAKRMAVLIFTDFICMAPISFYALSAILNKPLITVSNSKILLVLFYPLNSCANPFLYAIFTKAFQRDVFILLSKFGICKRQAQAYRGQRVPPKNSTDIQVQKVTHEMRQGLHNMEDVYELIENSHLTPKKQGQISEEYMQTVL
Outline: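 TSHR-HEK293 cells were plated and held 18 h at 37C/5% CO2, then given compound plus Ro20-1724 and stimulated with TSH at 1.5 ng/mL final. After 30 min at room temperature, cAMP was detected with cAMP-d2/anti-cAMP-cryptate (1 h) by fluorescence.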

[9] = target: Progesterone receptor (Homo sapiens) (UniProt P06401); test: qHTS assay to identify small molecule antagonists of the progesterone receptor (PR) signaling pathway (AID 1346795; active = well fitted inhibition curve with a large enough effect in the signal ratio in the repeat runs, not every such curve was filed as active; the % refers to the signal ratio)
Chain of Progesterone receptor (Homo sapiens) (P06401 whole entry, looked up): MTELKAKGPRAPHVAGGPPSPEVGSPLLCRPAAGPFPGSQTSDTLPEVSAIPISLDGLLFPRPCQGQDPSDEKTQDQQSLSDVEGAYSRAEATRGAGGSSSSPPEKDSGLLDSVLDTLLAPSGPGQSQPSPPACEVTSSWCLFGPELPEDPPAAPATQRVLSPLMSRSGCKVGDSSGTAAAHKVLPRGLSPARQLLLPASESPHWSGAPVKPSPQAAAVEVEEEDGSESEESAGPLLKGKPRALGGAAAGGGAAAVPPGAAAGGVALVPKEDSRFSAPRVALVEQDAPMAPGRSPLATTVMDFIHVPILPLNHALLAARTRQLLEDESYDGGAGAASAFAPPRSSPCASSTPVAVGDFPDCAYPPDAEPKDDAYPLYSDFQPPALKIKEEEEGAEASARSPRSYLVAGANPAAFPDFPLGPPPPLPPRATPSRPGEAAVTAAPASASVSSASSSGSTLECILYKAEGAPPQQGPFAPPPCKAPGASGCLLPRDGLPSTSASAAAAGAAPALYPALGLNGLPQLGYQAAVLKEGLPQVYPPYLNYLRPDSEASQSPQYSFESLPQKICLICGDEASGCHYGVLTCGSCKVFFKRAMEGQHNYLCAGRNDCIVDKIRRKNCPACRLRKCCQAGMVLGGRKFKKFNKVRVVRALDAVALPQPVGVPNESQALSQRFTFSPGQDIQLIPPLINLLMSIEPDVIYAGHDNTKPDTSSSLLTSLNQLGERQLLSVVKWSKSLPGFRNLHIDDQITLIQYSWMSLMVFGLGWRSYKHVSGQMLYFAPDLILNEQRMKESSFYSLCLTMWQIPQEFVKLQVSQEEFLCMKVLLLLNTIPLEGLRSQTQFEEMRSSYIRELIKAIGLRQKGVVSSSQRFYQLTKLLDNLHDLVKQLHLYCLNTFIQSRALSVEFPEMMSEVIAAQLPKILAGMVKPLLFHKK
Outline: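 After 6 hr plating at 37C in 2% stripped-serum medium, PR-UAS-bla HEK293T cells got compounds, then 1 nM R5020. Sixteen hours later, LiveBLAzer substrate was applied for 2 hr at room temperature and fluorescence was recorded.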

[10] = qHTS assay to identify small molecule antagonists of the progesterone receptor (PR) signaling pathway - cell viability counter screen (AID 1346798; active = well fitted curve in the direction sought with a large enough effect in the repeat runs; an effect the other way counts as inactive or inconclusive; also: series mostly up to about 92 µM; nearly all actives have a fitted effect of over 50% in size)
Outline: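 Viability was determined by ATP-based luminescence (CellTiter-Glo) in PR-UAS-bla HEK293T cells cultured in 2% charcoal-stripped serum and incubated 16 hr with compounds under R5020 stimulation.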

[11] = qHTS assay to identify small molecule agonists of the progesterone receptor (PR) signaling pathway - cell viability counter screen (AID 1346799); also: nearly all actives have a fitted effect of over 45% in size
Outline: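 Viability was scored by ATP luminescence (CellTiter-Glo, 30 min, room temperature) in the same wells used for the reporter readout, after 16 hr compound exposure of PR-UAS-bla HEK293T cells.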

[12] = qHTS assay to identify small molecule antagonists of the TGF-beta/Smad signaling pathway - cell viability counter screen (AID 1346824; active = well fitted curve in the direction sought with a large enough effect in the repeat runs; an effect the other way counts as inactive or inconclusive; also: nearly all actives have a fitted effect of over 50% in size)
Outline: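 SBE-bla HEK 293T cells were plated overnight at 37 C, then given compounds in DMSO plus TGF-beta1 (added as 0.25 ng/mL solution) for 5 hr. After the bla read, CellTiter-Glo was added to the same wells and luminescence read after 30 min at room temperature.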

[13] = qHTS assay to identify small molecule agonists of the TGF-beta/Smad signaling pathway - cell viability counter screen (AID 1346829; active = well fitted curve in the direction sought with a large enough effect in the repeat runs; an effect the other way counts as inactive or inconclusive; also: top concentration of the series differs between compounds; nearly all actives have a fitted effect of over 45% in size)
Outline: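 In parallel with the Smad reporter read, viability of HEK 293T cells stably carrying SBE-bla is quantified by ATP luminescence following 5 hr compound treatment.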

[14] = qHTS assay to identify small molecule agonists of the TGF-beta/Smad signaling pathway (AID 1346859; active = well fitted activation curve with a large enough effect in the signal ratio in the repeat runs, not every such curve was filed as active; the % refers to the signal ratio; also: series mostly up to about 77 µM)
Outline: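 Dual-wavelength fluorescence (460/530 nm emission) quantified beta-lactamase expression under the Smad binding element in HEK 293T cells following 5 hr compound treatment at 37 C.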

[15] = target: Thyrotropin-releasing hormone receptor (Homo sapiens) (UniProt P34981); test: qHTS assay to identify small molecule antagonists of the thyrotropin-releasing hormone receptor (TRHR) signaling pathway (AID 1346877; active = well fitted inhibition curve with a large enough effect in the repeat runs, not every such curve was filed as active; also: series mostly up to about 51 µM)
Chain of Thyrotropin-releasing hormone receptor (Homo sapiens) (P34981 whole entry, looked up): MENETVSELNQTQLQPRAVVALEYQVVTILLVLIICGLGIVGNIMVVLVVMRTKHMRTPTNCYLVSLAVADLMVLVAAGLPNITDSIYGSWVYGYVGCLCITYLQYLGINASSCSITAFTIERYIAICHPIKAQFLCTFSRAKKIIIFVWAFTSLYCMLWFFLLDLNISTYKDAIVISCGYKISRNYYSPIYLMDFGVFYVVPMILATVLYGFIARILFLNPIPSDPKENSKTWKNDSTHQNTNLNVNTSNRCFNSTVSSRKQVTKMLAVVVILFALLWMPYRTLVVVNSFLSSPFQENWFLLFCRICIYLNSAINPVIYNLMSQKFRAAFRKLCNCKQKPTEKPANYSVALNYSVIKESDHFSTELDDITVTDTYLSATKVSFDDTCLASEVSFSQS
Outline: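 Antagonism is measured as suppression of the calcium response to 1 nM TRH in TRHR-HEK293 cells that have been dye-loaded for 2 h at 37 °C after overnight plating. Each compound is tested at 15 concentrations in triplicate.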

[16] = qHTS assay to identify small molecule agonists of the estrogen receptor beta (ER-beta) signaling pathway - cell viability counter screen (AID 1259380; active = well fitted curve in the direction sought with a large enough effect in the repeat runs; an effect the other way counts as inactive or inconclusive; also: nearly all actives have a fitted effect of over 30% in size)
Outline: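 Cytotoxicity is measured in parallel with the reporter screen: after 16 hr compound exposure at 37C and a 2 hr LiveBLAzer step, CellTiter-Glo is added to the same ER-beta-UAS-bla HEK293T wells and luminescence read after 30 min.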

[17] = target: Androgen receptor (Homo sapiens) (UniProt P10275); test: qHTS assay to identify small molecule agonists of the androgen receptor (AR) signaling pathway in the presence of an antagonist (AID 1259381); also: nearly all actives have a fitted effect of over 15% in size
Chain of Androgen receptor (Homo sapiens) (P10275 whole entry, looked up): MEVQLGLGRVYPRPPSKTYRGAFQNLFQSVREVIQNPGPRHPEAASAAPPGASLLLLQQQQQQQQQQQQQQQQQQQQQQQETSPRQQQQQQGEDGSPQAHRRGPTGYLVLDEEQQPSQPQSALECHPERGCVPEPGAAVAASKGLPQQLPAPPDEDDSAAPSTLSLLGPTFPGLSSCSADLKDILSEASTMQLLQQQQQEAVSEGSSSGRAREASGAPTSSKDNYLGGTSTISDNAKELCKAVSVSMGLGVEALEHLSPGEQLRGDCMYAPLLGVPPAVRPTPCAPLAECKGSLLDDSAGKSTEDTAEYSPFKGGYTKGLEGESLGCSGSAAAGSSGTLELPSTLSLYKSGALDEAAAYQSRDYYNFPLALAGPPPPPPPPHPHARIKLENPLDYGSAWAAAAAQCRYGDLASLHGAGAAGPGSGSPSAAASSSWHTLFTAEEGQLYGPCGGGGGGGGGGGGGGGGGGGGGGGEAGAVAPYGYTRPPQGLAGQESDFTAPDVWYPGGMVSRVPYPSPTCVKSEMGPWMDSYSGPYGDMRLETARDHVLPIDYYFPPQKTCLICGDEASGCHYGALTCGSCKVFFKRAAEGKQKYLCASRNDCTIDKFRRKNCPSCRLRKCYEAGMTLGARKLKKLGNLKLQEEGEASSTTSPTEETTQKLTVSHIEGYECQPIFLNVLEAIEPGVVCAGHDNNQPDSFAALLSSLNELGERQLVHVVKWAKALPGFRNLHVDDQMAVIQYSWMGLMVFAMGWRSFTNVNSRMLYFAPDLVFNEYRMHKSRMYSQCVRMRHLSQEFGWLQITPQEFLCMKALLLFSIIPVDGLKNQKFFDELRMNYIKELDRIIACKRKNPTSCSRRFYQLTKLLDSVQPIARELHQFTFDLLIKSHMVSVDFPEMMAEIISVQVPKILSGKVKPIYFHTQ
Outline: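 Agonist-mode confirmation screen: human MDA-kb2 cells stably expressing luciferase under an MMTV promoter bearing AR and GR response elements, co-treated with 3.0uM nilutamide (final). Luminescence measured after 16hr compound incubation.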

[18] = qHTS assay to identify small molecule agonists of the estrogen receptor alpha (ER-alpha) signaling pathway in the presence of an antagonist - cell viability counter screen (AID 1259386; active = well fitted curve in the direction sought with a large enough effect in the repeat runs; an effect the other way counts as inactive or inconclusive;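 also: series mostly up to about 92 µM; cells exposed to compounds for 22 h at 37 °C before the viability read; nearly all actives have a fitted effect of over 30% in size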)
Outline: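 Cytotoxicity was measured in parallel with the ERE-luciferase agonist screen, in the same wells. The cells were VM7Luc4E2, which endogenously express ER-alpha, and treatment was with compounds plus 10.0nM ICI-182,780 for 22hr.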

[19] = target: Progesterone receptor (Homo sapiens) (UniProt P06401); test: qHTS assay to identify small molecule agonists of the progesterone receptor (PR) signaling pathway (AID 1346784); also: nearly all actives have a fitted effect of over 30% in size
Outline: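 The screen uses PR-UAS-bla HEK 293T cells in charcoal-stripped serum (2%). Compounds are applied for 16 hr at 37C after a 6 hr pre-incubation, and reporter activity is detected with a FRET beta-lactamase substrate after 2 hr at room temperature.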

[20] = target: Estrogen receptor beta (Homo sapiens) (UniProt Q92731); test: qHTS assay to identify small molecule agonists of the estrogen receptor beta (ER-beta) signaling pathway (AID 1259377; active = well fitted activation curve with a large enough effect in the signal ratio in the repeat runs, not every such curve was filed as active; the % refers to the signal ratio)
Outline: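 Measured by fluorescence intensity from a B/G FRET beta-lactamase substrate (2 h, room temperature) in ER-beta-UAS-bla HEK293T cells treated with DMSO-dissolved compounds for 16 hr at 37C and 5% CO2.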

Measured: Potency

CCCCCCC(=O)OCC
not listed: [16] | [17] | [18] | [19] | [20]
inactive: all other assays above

COc1cc(CCC(C)=O)ccc1O
not listed: [6] | [10] | [13] | [15] | [20]
inactive: all other assays above

Cc1cc(C)c(NC(=O)CN(CC(=O)O)CC(=O)O)c(C)c1Br
not listed: [6] | [7] | [8] | [15] | [16] | [17] | [20]
inactive: all other assays above

NCCNC(=O)c1ccc(Cl)cn1
not listed: [3] | [17] | [20]
inactive: all other assays above

COC(=O)[C@H]1[C@H]2C[C@@H]3c4[nH]c5cc(OC)ccc5c4CCN3C[C@H]2C[C@@H](OC(=O)COc2ccc(OC)cc2)[C@@H]1OC
not listed: [3] | [5] | [14] | [16] | [17] | [19]
inactive: all other assays above

NS(=O)(=O)c1cc2c(cc1Cl)NC(CSCc1ccccc1)=NS2(=O)=O
not listed: [3] | [17] | [20]
inactive: all other assays above

CCC(=O)/C=C/c1ccc(OC)cc1
inactive: [1] | [2] | [20] | [4] | [5] | [6] | [18] | [19] | [13] | [14] | [15]

Cc1ncc(CSSCc2cnc(C)c(O)c2CO)c(CO)c1O
not listed: [3] | [19] | [20]
inactive: all other assays above

CO[Si](CCCNCCC[Si](OC)(OC)OC)(OC)OC
not listed: [3] | [9] | [17] | [20]
inactive: all other assays above
